{"source": "PubChem BioAssay (EPA / NIEHS)", "note": "Some structures have more than one record in an assay (separate samples or runs), and their calls can disagree. Activity calls are given as the source filed them. The calls were made as follows: active = hit-call score of the fitted dose curve at least 0.9, where 1 is the maximum; inactive = score below 0.9."}
{"molecular_target": "Myc proto-oncogene protein (Homo sapiens) (UniProt P01106)", "sequence (P01106 whole entry, looked up)": "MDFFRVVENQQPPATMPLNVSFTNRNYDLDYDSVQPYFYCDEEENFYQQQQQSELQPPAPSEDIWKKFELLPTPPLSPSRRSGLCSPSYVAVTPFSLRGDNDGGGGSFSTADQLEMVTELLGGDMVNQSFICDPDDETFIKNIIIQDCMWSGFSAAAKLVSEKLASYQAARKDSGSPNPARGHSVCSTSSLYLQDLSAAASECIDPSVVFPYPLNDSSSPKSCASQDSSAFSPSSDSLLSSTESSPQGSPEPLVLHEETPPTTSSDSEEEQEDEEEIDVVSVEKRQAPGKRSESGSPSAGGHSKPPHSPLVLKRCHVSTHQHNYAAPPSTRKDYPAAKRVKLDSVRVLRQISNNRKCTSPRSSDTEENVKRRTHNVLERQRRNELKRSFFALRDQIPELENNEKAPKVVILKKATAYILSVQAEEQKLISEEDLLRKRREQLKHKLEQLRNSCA", "experiment": "ATG_Myc_CIS: Attagene CIS-FACTORIAL HepG2 Assay for human Myelocytomatosis (Myc) Proto-Oncogene Transcription Factor (AID 2282990)", "details": "HepG2, Attagene cis-reporter transcription factor activity; actives raise or lower the signal", "protocol": "ATG_CIS is a cell-based, multiplexed-readout assay that uses HepG2, a human liver cell line, with measurements taken at 24 hours after chemical dosing in a 24-well plate.ATG_Myc_CIS is one of 52 assay component(s) measured or calculated from the ATG_CIS assay. It is designed to make measurements of mRNA induction, a form of inducible reporter, as detected with fluorescence intensity signals by Reverse transcription polymerase chain reaction (RT-PCR) and Capillary electrophoresis technology.Data from the assay component ATG_Myc_CIS was analyzed into 1 assay endpoint. This assay endpoint, ATG_Myc_CIS, was analyzed with bidirectional fitting relative to DMSO as the negative control and baseline of activity. Using a type of inducible reporter, measures of mRNA for gain or loss-of-signal activity can be used to understand the reporter gene at the transcription factor-level as they relate to the gene MYC. Furthermore, this assay endpoint can be referred to as a primary readout, because this assay has produced multiple assay endpoints where this one serves a reporter gene function. To generalize the intended target to other relatable targets, this assay endpoint is annotated to the dna binding intended target family, where the subfamily is basic helix-loop-helix leucine zipper.\nHuman liver HepG2 cells are transiently transfected with multiple reporter transcription units (MRTUs) in 6-well plates using FuGene 6 reagent (Roche; 3 ml FuGene/1 mg DNA). The MRTU constructs are regulated by a cis-regulating element (promoter). […] A major difference between the CIS and TRANS system is that in CIS activities of endogenous TFs are measured, whereas the TRANS assay evaluates changes in activities of exogenous, chimeric NR-Gal4 proteins. […] At the end of 24 hour incubation, total RNA was isolated using TriZol reagent (Invitrogen). The isolated RNA is then reverse-transcribed using oligo(dT) primer and Mo-MLV reverse transcriptase (Invitrogen) with DNAse I (Ambion) treatment for 30 min. The one-tenth of the produced cDNA was amplified by PCR using Taq DNA polymerase (Invitrogen) and two reporter sequence-specific primers. The PCR products were fluorescently labeled by primer extension with 6-arboxyfluorescein (6-FAM) 5'-labeled reporter sequence-specific primer (2 min at 95 C, 20 s at 68 C and 10 min at 72 C) and these products were digested with 5U of HpaI (New England Biolabs) for 2h at 37 C. The fragments were purified using Qiaquick PCR columns (Qiagen), analyzed on an ABI 3130xL genetic analyzer (Applied Biosystems) with peak positions identified by using a set of X-rhodamine (ROX)-labeled MapMarker1000 molecular weight standards (BioVentures). The raw capillary electrophoresis data was processed using Attagraph software (Attagene)."}
{"smiles": "Cc1cc2c(cc1C(F)(F)F)N(C(=O)Nc1ccc(Oc3cccnc3C)nc1)CC2", "outcome": "inactive"}
{"smiles": "CC/C(=C(/CC)c1ccc(O)cc1)c1ccc(O)cc1", "AC50": "18.6 µM (active)", "outcome": "inactive"}
{"smiles": "NC(=O)c1nc(-c2cccc(-c3cc(F)ccc3OCC(F)(F)C(F)(F)F)c2)n[nH]1", "outcome": "inactive"}
{"smiles": "O=CCCCC=O", "outcome": "inactive"}
{"smiles": "CCCCCCCCOC(=O)c1cc(O)c(O)c(O)c1", "outcome": "inactive"}
{"smiles": "O=C(O)c1ccccc1-n1cc(C(=O)O)c(=O)c2cc(Nc3c(F)cc(F)cc3Cl)c(Cl)cc21", "outcome": "inactive"}
{"smiles": "CN(C[C@@H](CC[N+]12CCC(C3CCCCC3)(CC1)CC2)c1ccc(Cl)c(Cl)c1)C(=O)c1cc(C(F)(F)F)cc(C(F)(F)F)c1", "outcome": "inactive"}
{"smiles": "O=c1ccc2ccccc2o1", "outcome": "inactive"}
{"smiles": "NCc1cccc(C2CCN(C(=O)c3ccc(C#Cc4ccccc4F)o3)CC2)c1", "outcome": "inactive"}
{"smiles": "O=c1[nH]sc2ccccc12", "outcome": "inactive"}
{"smiles": "CCCC(=O)OCCC(C)C", "outcome": "inactive"}
{"smiles": "CCCCCCCCCCCO", "outcome": "inactive"}
{"smiles": "Cc1ccc2oc(CN(Cc3ccccc3)C(=O)Nc3c(F)cc(F)cc3F)c(-c3ccc(Cl)cc3)c2c1", "outcome": "inactive"}
{"smiles": "CC(C)(O)c1ccc(CNC(=O)c2cccnc2Oc2ccc3nonc3c2)cc1", "outcome": "inactive"}
{"smiles": "Cc1c2ccccc2c(C)c2c1ccc1ccccc12", "AC50": "64.1 µM (active)"}
{"smiles": "c1ccc2ccccc2c1", "outcome": "inactive"}
{"smiles": "CC1=CC(=O)/C(=C(/C)O)C(=O)O1", "outcome": "inactive"}
{"smiles": "O=C1O[C@H]([C@@H](O)CO)C(O)=C1O", "outcome": "inactive"}
{"smiles": "Clc1cc(Cl)c2c(c1)N=C1CCCCCN1C2", "outcome": "inactive"}
{"smiles": "Cc1ncc(CO)c(CO)c1O", "outcome": "inactive"}
{"smiles": "O=C(O)Cn1c(=O)n(Cc2ccc(Br)cc2F)c(=O)c2ccc(Cl)cc21", "outcome": "inactive"}
{"smiles": "O=C1CCC(C2CCCCC2)CC1", "AC50": "187 µM (active)", "outcome": "inactive"}
{"smiles": "CN1C(=O)N(c2ccccc2Br)Cc2cnc(Nc3ccc4c(c3)OCC(CO)O4)nc21", "note": "(stereo not given)", "AC50": "2.93 µM (active)"}
{"smiles": "CC(C)(c1cc(Br)c(O)c(Br)c1)c1cc(Br)c(O)c(Br)c1", "outcome": "inactive", "AC50": "38.2 µM (active)"}
{"smiles": "c1ccc2n[nH]nc2c1", "outcome": "inactive"}
{"smiles": "CCCCCCCCCC(=O)O", "outcome": "inactive"}
{"smiles": "O=C=NCCCCCCN=C=O", "outcome": "inactive"}
{"smiles": "CCCCOC(=O)c1ccc(O)cc1", "outcome": "inactive", "AC50": "100 µM (active)"}
{"smiles": "CCCCCCCCOc1ccc(C(=O)c2ccccc2)c(O)c1", "outcome": "inactive"}
{"smiles": "CCCCOC(=O)CC(CC(=O)OCCCC)(OC(C)=O)C(=O)OCCCC", "outcome": "inactive"}
{"smiles": "Cc1occc1C(=O)Nc1ccc(C(=O)N2CCC(F)(F)/C(=C\\C(=O)N3CCC(N4CCCCC4)CC3)c3ccccc32)cc1", "AC50": "58.3 µM (active)"}
{"smiles": "CCN(Cc1cccnc1)C(=O)c1cccc(Cl)c1[C@]1(C)C(=O)N(Cc2ccc(OC)cc2OC)c2ccc(Cl)cc21", "outcome": "inactive"}
{"smiles": "CCCCCCCCN(C)CCCCCCCC", "outcome": "inactive"}
{"smiles": "C[C@]12CC[C@@H]3c4ccc(O)cc4CC[C@H]3[C@@H]1CCC2=O", "outcome": "inactive"}
{"smiles": "CC1(C)NC(=O)N(c2ccc([N+](=O)[O-])c(C(F)(F)F)c2)C1=O", "outcome": "inactive"}
{"smiles": "CN(C)c1ccc(C(=C2C=CC(=[N+](C)C)C=C2)c2ccc(N(C)C)cc2)cc1", "outcome": "inactive"}
